From PubChem BioAssay (NCATS)
Results filed as inconclusive are left out. Active and inactive are the calls of the source. Unless noted, calls follow the shape of the dose curve; as a rule, active = well fitted curve in either direction with a large enough effect (not every such curve was filed as active); inconclusive = small, poorly fitted or top-dose-only effect, or another doubt; inactive = flat fitted curve, though single readings scatter.

What was measured:
[1] = target: Lysosomal acid glucosylceramidase (Homo sapiens) (UniProt P04062); assay: Glucocerebrosidase-p2 (AID 348; in the data active = potency below about 10 µM; also: potency is read from the fitted curve at half-maximal effect); details: purified GBA, blue fluorogenic substrate, 40 min
Chain of Lysosomal acid glucosylceramidase (Homo sapiens) (P04062 whole entry, looked up): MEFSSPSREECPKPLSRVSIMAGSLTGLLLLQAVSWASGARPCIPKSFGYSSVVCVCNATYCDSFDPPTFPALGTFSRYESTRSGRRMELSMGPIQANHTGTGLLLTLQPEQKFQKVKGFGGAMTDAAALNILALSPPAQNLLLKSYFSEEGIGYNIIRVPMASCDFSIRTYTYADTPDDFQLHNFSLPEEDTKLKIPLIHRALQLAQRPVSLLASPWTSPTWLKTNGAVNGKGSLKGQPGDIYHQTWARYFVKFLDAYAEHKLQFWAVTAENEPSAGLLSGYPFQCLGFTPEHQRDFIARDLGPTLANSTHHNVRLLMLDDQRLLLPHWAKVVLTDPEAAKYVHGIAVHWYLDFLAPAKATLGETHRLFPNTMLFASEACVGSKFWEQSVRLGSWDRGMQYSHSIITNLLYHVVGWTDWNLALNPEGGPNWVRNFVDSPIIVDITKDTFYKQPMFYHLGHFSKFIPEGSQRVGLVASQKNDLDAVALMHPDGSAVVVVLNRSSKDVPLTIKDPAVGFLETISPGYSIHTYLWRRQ
In short: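 Normal human glucocerebrosidase (0.2 nM) with blue fluorogenic substrate (80 uM final) in citrate/phosphate pH 5.9 with 10mM sodium taurocholate, 0.01% tween-20; 40 min RT, NaOH/glycine stop; fluorescence Ex 365/Em 440; AC50 from a titration from 0.6 nM upwards.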

[2] = AP1 Signaling Pathway (AID 357); details: ME-180 AP-1-bla reporter, EGF-induced, beta-lactamase ratio, 5 h; at 7.69 µM (top of the series) unless noted;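 also: ME-180 reporter cells stimulated with EGF at its EC50 level; % is scaled to controls: 0 for no effect and ±100 for the full control effect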
In short: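 Cells are seeded overnight, exposed to compound titrations and an EC50 level of EGF for 5 hours at 37 °C, then loaded with CCF4 dye for 2.5 hours. Beta-lactamase activity under the AP-1 element is read as a blue/green ratio.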

[3] = target: Cytochrome P450 1A2 (Homo sapiens) (UniProt P05177); assay: p450-cyp1a2 (AID 410; calls by dose curve; also: potency is read from the fitted curve at half-maximal effect;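 as to activity change, negative = inhibition: -100% = full effect of reference inhibitor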); details: recombinant CYP1A2, luciferin-ME demethylation, luminescence; series mostly up to 57 µM
Chain of Cytochrome P450 1A2 (Homo sapiens) (P05177 whole entry, looked up): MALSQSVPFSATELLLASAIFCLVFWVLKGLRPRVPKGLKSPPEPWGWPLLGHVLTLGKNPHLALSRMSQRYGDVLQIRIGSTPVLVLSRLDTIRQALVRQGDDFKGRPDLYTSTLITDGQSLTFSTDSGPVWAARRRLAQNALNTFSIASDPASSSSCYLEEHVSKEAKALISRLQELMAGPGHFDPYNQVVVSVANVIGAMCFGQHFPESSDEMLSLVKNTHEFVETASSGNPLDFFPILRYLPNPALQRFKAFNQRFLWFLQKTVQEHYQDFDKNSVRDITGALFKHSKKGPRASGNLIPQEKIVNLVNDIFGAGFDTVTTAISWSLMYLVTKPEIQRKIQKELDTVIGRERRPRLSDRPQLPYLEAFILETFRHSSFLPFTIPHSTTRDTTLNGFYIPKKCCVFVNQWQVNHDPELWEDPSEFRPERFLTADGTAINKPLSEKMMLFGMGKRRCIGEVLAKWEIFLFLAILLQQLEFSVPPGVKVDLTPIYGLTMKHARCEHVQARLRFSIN
In short: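 Read-out is luminescence from luciferin produced by CYP1A2 demethylation of Luciferin-ME (100uM, at Km). Detection reagent stopped the 60 min NADPH-dependent reaction; signals were normalized to 57 uM furafylline.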

[4] = NFAT Signaling Pathway (AID 444); details: Jurkat NFAT-bla M1, carbachol, beta-lactamase ratio, 5 h; at 7.69 µM (top of the series) unless noted;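 also: carbachol stimulus at about its EC50 of 1 µM final; % is scaled to controls: 0 for no effect and ±100 for the full control effect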
In short: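 Read-out: CCF4 FRET ratio (460 nm/530 nm) after 1 h RT dye loading, used for %activity and AC50 from titration series. Cells: Jurkat NFAT-β-lactamase/M1 line, treated with compound plus 1 uM carbachol for 5 h, 37 °C.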

[5] = target: Glucocorticoid receptor (Homo sapiens) (UniProt P04150); assay: GR-EFC Redistribution (AID 451; calls by dose curve; also: potency is read from the fitted curve at half-maximal effect); details: CHO-K1 GR-EFC translocation, beta-gal luminescence, 2 h
Chain of Glucocorticoid receptor (Homo sapiens) (P04150 whole entry, looked up, the tested form may be a part): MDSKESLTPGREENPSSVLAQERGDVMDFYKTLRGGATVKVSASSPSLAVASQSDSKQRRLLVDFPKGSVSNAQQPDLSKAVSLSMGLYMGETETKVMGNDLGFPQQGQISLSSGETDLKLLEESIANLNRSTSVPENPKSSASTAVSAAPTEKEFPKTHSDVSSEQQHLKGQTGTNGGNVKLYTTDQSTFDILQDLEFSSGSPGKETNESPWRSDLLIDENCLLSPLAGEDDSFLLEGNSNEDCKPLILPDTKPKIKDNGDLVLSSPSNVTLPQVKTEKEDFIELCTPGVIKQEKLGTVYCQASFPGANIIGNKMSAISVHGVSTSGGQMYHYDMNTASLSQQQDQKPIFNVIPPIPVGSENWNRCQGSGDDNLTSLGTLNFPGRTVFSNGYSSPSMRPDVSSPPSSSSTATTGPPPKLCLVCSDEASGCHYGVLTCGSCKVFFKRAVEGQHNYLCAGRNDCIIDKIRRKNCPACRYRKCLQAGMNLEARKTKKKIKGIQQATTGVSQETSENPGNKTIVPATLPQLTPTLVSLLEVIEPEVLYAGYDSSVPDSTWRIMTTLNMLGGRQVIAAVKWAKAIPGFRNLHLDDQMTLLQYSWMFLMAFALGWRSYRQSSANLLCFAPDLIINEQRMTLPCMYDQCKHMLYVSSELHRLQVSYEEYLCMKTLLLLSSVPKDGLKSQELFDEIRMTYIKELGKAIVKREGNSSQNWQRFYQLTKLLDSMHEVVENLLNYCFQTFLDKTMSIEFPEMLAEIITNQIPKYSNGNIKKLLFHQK
In short: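 Translocation of GR-ED fusion to nuclear EA restores b-gal, read by luminescence after 1 h room-temperature detection. Engineered CHO-K1 biosensor cells, 1,000/well, exposed 2 h at 37 C to titrations up to 46 uM final.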

[6] = target: Mitogen-activated protein kinase 10 (Mus musculus) (UniProt Q61831); assay: JNK3 AlphaScreen Assay (AID 530); details: JNK3 lysate, c-Jun phosphorylation; series mostly up to 57.1 µM;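 also: kinase came from lysate of stimulated human HepG2 cells; signal reports phosphorylation of biotinylated GST-cJun 1-79 at Ser73 with 10 µM ATP; % is scaled to controls: 0 for no effect and ±100 for the full control effect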
In short: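 Kinase buffer: 20 mM Tris-HCl pH 7.6, 10 mM MgCl2, 1 mM DTT, 0.1 mM Na3VO4, 0.01% Tween-20; ATP 10 uM. Substrate biotin-GST-cJun(1-79), enzyme from activated HepG2 lysates. Detection by Ser73 phospho-antibody AlphaScreen.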

[7] = target: 3',5'-cyclic-AMP phosphodiesterase 4B (Homo sapiens) (UniProt Q07343); assay: qHTS Assay for Inhibitors of PDE-IV (AID 607; active = well fitted activation curve with a large enough effect in the main read-out, with a control signal flat, not every such curve was filed as active; also: % of control where 0% means no effect); details: HEK293 ACTOne CNG channel cells, membrane potential fluorescence; series mostly up to 22.9 µM
Chain of 3',5'-cyclic-AMP phosphodiesterase 4B (Homo sapiens) (Q07343 whole entry, looked up): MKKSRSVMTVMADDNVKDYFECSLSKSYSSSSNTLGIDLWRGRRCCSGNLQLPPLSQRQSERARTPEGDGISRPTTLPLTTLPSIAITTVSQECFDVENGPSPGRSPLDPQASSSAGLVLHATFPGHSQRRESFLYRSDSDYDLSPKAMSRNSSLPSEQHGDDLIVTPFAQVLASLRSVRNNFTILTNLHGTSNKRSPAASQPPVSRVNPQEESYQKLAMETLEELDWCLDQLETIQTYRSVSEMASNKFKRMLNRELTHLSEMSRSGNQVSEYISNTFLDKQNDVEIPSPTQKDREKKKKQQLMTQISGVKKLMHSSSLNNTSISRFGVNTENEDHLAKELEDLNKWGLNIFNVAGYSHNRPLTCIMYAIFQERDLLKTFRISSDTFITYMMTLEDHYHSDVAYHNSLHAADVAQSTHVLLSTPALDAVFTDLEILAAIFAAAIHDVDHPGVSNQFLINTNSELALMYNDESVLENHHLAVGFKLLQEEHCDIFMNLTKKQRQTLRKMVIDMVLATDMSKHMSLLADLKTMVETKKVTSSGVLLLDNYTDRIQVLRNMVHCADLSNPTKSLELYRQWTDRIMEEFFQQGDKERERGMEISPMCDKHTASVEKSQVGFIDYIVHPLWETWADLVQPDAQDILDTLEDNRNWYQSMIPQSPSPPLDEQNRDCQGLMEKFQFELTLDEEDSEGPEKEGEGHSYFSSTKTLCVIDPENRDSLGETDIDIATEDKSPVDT
In short: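 Cell-based read-out of cAMP via a modified cyclic nucleotide-gated channel and membrane potential dye (535/590 nm) in HEK293 cells expressing PDE4 endogenously. Compounds tested up to 22.9 uM final; 100 uM RO 20-1724 reference.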

[8] = target: Cytochrome P450 3A4 (Homo sapiens) (UniProt P08684); assay: qHTS Assay for Activators of Cytochrome P450 3A4 (AID 885; active = well fitted curve in the direction sought with a large enough effect; an effect the other way counts as inactive or inconclusive; also: nearly all actives have a fitted effect of over 65% in size); details: recombinant CYP3A4, Luciferin-PPXE luminescence, 60 min; series mostly up to 57.1 µM
Chain of Cytochrome P450 3A4 (Homo sapiens) (P08684 whole entry, looked up): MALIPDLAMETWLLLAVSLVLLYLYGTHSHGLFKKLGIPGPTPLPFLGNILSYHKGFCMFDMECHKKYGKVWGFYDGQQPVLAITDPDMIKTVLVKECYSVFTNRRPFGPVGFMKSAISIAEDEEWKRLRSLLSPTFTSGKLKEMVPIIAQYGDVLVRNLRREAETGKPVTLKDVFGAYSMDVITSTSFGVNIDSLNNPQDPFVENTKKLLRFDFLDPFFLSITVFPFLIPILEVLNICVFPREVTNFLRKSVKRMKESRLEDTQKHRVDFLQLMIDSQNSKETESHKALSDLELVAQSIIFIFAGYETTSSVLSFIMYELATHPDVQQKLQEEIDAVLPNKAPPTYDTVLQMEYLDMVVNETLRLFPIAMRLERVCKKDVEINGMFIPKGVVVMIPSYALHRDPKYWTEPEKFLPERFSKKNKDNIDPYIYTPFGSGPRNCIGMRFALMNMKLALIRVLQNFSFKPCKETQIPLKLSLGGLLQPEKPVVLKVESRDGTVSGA
In short: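 Luminescent readout of luciferin formed from 25 uM Luciferin-PPXE (KM level) by 20 nM CYP3A4 in 200 mM KPO4, with 60 min NADPH-driven reaction at room temperature after 10 min compound exposure. Ketoconazole (57 uM) defined 100% inhibition.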

[9] = qHTS Assay for Lipid Storage Modulators (AID 1519; calls by dose curve); details: Drosophila S3 cells, BODIPY lipid droplet/cell ratio, laser cytometry, cells loaded with oleic acid; for activity change, negative = inhibition: at 57.5 µM (top of the series)
In short: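 Cells seeded at 5,000 per well were treated with compounds over a concentration series and loaded with oleic acid (400 uM, as added). Lipid droplet fluorescence (488 nm excitation, 500-530 nm channel) was read by laser-scanning cytometry and normalized to 20 uM Triacsin C.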

[10] = Primary qHTS for small molecule stabilizers of the endoplasmic reticulum resident proteome: Secreted ER Calcium Modulated Protein (SERCaMP) assay (AID 1508630; active = well fitted curve in the direction sought with a large enough effect; an effect the other way counts as inactive or inconclusive; also: % is scaled to controls: 0 for no effect and ±100 for the full control effect); details: SH-SY5Y GLuc-SERCaMP (Gaussia luciferase released on ER calcium loss) secretion, thapsigargin, luminescence; series mostly up to 38.4 µM
In short: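 The SH-SY5Y reporter protocol was run at 3 concentrations up to 38.3 uM (primary) or 11 concentrations (follow-up): 16 h compound, 100 nM thapsigargin for 4 h, then extracellular luciferase luminescence.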

[11] = Stat Signaling Pathway (AID 446); details: ME-180 SIE beta-lactamase reporter, IL-6 stimulated, 5 h; at 7.69 µM (top of the series) unless noted
In short: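 FRET read-out (405 nm excitation, 460/530 nm emission) of a beta-lactamase reporter under a STAT-inducible element in ME-180 cervical carcinoma cells. Cells with compound receive 40 pM IL-6 for 5 h. Values are normalised to AC90 stimulation and AC90 JAK-inhibitor controls.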

[12] = target: Glucocorticoid receptor (Homo sapiens) (UniProt P04150); assay: GR-GFP Redistribution (AID 450;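 active = compounds whose dose series gives a full or clear partial fitted curve of increased nuclear translocation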; also: potency is read from the fitted curve at half-maximal effect); details: U2OS GR-GFP nuclear translocation, laser cytometry, 2 h
[13] = target: Cytochrome P450 3A4 (Homo sapiens) (UniProt P08684); assay: qHTS Assay for Inhibitors and Substrates of Cytochrome P450 3A4 (AID 884; active = well fitted curve in the direction sought with a large enough effect; an effect the other way counts as inactive or inconclusive; also: nearly all actives have a fitted effect of over 50% in size; also: potency is read from the fitted curve at half-maximal effect); details: recombinant CYP3A4, Luciferin-PPXE luminescence; series mostly up to 57.1 µM
In short: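 Luminescent readout of luciferin produced by CYP3A4 (20 nM) dealkylation of Luciferin-PPXE, 25 uM (its KM). NADPH-driven reaction ran 60 min at RT after 10 min compound preincubation; data scaled to 57 uM ketoconazole as 100% inhibition.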

[14] = target: Cytochrome P450 2D6 (Homo sapiens) (UniProt P10635); assay: qHTS Assay for Inhibitors and Substrates of Cytochrome P450 2D6 (AID 891; active = well fitted curve in the direction sought with a large enough effect; an effect the other way counts as inactive or inconclusive; also: potency is read from the fitted curve at half-maximal effect; nearly all actives have a fitted effect of over 60% in size); details: recombinant CYP2D6, luciferin-ME EGE luminescence; series mostly up to 57.1 µM
Chain of Cytochrome P450 2D6 (Homo sapiens) (P10635 whole entry, looked up): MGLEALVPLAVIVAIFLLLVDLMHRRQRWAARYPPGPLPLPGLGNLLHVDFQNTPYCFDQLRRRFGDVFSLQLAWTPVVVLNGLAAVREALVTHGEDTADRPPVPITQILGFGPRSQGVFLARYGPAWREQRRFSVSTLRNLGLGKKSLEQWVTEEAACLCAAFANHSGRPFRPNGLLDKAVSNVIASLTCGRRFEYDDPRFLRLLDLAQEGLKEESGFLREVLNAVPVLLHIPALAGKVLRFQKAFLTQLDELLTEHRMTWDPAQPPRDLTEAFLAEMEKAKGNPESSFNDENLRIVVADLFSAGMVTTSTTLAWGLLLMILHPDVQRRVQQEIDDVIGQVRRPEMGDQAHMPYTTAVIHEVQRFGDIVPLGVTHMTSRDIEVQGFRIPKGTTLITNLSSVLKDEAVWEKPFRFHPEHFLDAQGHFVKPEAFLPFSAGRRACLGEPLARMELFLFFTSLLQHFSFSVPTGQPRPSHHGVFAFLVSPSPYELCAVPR
In short: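 Luminescent read-out of luciferin formed by 5 nM human CYP2D6 demethylating 30 uM Luciferin-ME EGE (Km level) over 60 min at room temperature after NADPH regeneration addition. Data normalized to full inhibition by 1.43 uM quinidine.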

[15] = target: Cytochrome P450 2C19 (Homo sapiens) (UniProt P33261); assay: qHTS Assay for Inhibitors and Substrates of Cytochrome P450 2C19 (AID 899; active = well fitted curve in the direction sought with a large enough effect; an effect the other way counts as inactive or inconclusive; also: potency is read from the fitted curve at half-maximal effect; nearly all actives have a fitted effect of over 60% in size); details: recombinant CYP2C19, luciferin-H EGE luminescence; series mostly up to 57.1 µM
Chain of Cytochrome P450 2C19 (Homo sapiens) (P33261 whole entry, looked up): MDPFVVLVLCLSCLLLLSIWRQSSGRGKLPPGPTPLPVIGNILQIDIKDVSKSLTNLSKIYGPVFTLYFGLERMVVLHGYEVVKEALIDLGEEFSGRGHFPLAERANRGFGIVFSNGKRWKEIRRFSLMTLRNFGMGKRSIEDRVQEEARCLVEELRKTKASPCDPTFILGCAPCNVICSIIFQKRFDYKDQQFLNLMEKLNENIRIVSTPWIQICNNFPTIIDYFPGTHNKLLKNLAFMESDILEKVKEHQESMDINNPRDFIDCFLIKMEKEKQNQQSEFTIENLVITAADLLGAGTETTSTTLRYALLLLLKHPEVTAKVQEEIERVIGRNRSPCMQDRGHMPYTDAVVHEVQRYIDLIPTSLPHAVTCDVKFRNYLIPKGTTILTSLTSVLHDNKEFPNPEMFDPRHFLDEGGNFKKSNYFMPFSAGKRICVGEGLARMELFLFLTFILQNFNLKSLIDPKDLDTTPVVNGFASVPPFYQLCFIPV
In short: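 5nM enzyme + 10uM Luciferin-H EGE (=KM), 50mM KPO4; cpd pin-transferred, 10 min 37C; NADPH regen, 60 min 37C; stopped w/ luciferin detection reagent, 20 min; luminescence. Normalized to 57uM ketoconazole (AC100).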

[16] = Confirmation and Secondary Assay for Modulators of Hemoglobin Beta Chain Splicing at IVS2 654 locus (AID 910; active = well fitted curve in the direction sought with a large enough effect; an effect the other way counts as inactive or inconclusive;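 also: HeLa cells stably carrying EGFP split by mutant beta-globin IVS2-654 intron; per-well total GFP intensity by laser scanning cytometry after 2-day treatment; % of control where 0% means no effect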); details: HeLa EGFP-654 splicing reporter, GFP fluorescence, 48 h; series mostly up to 38.3 µM
In short: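 Readout: per-well total peak green fluorescence (488 nm ex, 500–520 nm em) from objects 5–250 µm, reflecting correct splicing of an EGFP-654 reporter. Compounds were applied for 2 days at 37 °C to overnight-plated HeLa EGFP-654 cells; controls were DMSO and 500 nM IVS2-654 PNA.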

[17] = Confirmation and Secondary Assay for Modulators of Hemoglobin Beta Chain Splicing at IVS2 705 locus (AID 930; active = well fitted curve in the direction sought with a large enough effect; an effect the other way counts as inactive or inconclusive;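 also: HeLa cells stably expressing the EGFP-705 splicing reporter; % of control where 0% means no effect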); details: HeLa EGFP-705 splicing reporter, GFP fluorescence, 48 h; series mostly up to 38.3 µM
In short: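 HeLa cells stably carrying EGFP interrupted by mutant beta-globin IVS2-705 intron (CMV-driven) were seeded at 500 cells/well, treated next day with compound for 2 days at 37C; corrected splicing restores EGFP, read as total peak GFP intensity per well.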

[18] = qHTS Assay for Identification of Small Molecule Agonists for Hypoxia Response Element Signaling Pathway (AID 914; active = well fitted activation curve with a large enough effect in the signal ratio, with a control signal flat, not every such curve was filed as active; the % refers to the signal ratio; also: % of control where 0% means no effect); details: ME-180 HRE-bla reporter, beta-lactamase ratio, CoCl2, 17 h; activation: stronger effect = higher value
In short: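 ME-180 cells carrying an HRE-driven beta-lactamase reporter were treated with compounds in a titration series plus an EC50 level of CoCl2 for 17 h at 37 degrees Celsius; CCF4 readout as the 460nm/530nm ratio gave AC50 values.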

[19] = measured here: cell count channel max response
[20] = measured here: lipid channel max response

Cn1cccc1C(=O)N1CCC[C@@]2(CCN(Cc3ccccc3)C2)C1
9.58%: max response [9, 20]
inactive: Potency [1] > 11.4 µM | activity change, negative = inhibition [2] -8.23% | activity change, negative = inhibition [4] -14.1% | Potency [5] > 46 µM | outcome [6] | Potency [7] | Potency [8] | activity change, negative = inhibition [9] 3.81% | Potency [10]
5.36%: max response [9, 19]
active: Potency [3] 10 µM

Clc1ccccc1-c1nccc(-n2ccnc2)n1
13%: max response [9, 20]
inactive: Potency [1] > 11.4 µM | activity change, negative = inhibition [2] -12.3% | activity, negative = inhibition [11] 0.405% | Potency [12] > 46 µM | Potency [5] > 46 µM | outcome [6] | Potency [7] | Potency [8] | outcome [16] | outcome [17] | activity change, negative = inhibition [9] 8.95% | Potency [10]
4.29%: max response [9, 19]
active: Potency [3] 0.158 µM | Potency [13] 1.26 µM | Potency [14] 7.94 µM | Potency [15] 2.51 µM

O=C(Nc1ccccc1)N1CCC2(CC1)CCN(S(=O)(=O)c1ccccc1)CC2
7.34%: max response [9, 20]
active: Potency [3] 7.94 µM
-0.439%: max response [9, 19]
inactive: Potency [1] > 11.4 µM | activity change, negative = inhibition [2] -0.036% | activity change, negative = inhibition [4] 21.1% | Potency [5] > 46 µM | outcome [6] | Potency [7] | Potency [8] | activity change, negative = inhibition [9] 3.55% | Potency [10]

COC(=O)N1CCC2(CCN(Cc3nccs3)CC2)CC1
inactive: Potency [1] > 11.4 µM | activity change, negative = inhibition [2] -10.7% | Potency [3] | activity change, negative = inhibition [4] -25.8% | activity, negative = inhibition [11] 0.339% | outcome [6] | Potency [7] | Potency [13] | activity change, negative = inhibition [9] 2.86% | Potency [10]
6.91%: max response [9, 19]
13.2%: max response [9, 20]

Cc1noc(C)c1-c1cc(NCc2ccccc2)ncn1
active: Potency [3] 5.01 µM
18%: max response [9, 20]
inactive: Potency [1] > 11.4 µM | activity change, negative = inhibition [2] -3.94% | activity, negative = inhibition [11] -12.8% | Potency [12] > 46 µM | Potency [5] > 46 µM | outcome [6] | Potency [7] | outcome [16] | outcome [17] | activity change, negative = inhibition [9] 9.87% | Potency [10]
11.1%: max response [9, 19]

CC(C)NC(=O)N1CCCC2(CCN(C(=O)c3cc(C(F)(F)F)cc(C(F)(F)F)c3)CC2)C1
16.6%: max response [9, 19]
12%: max response [9, 20]
inactive: Potency [1] > 11.4 µM | activity change, negative = inhibition [2] -19.4% | Potency [3] | activity change, negative = inhibition [4] 11.4% | activity, negative = inhibition [11] -13.3% | Potency [5] > 46 µM | Potency [7] | Potency [8] | activation [18] -9.04% | activity change, negative = inhibition [9] -6.13% | Potency [10]
